This note sets out measurements from the antibiotic and cytotoxicity screens of Wong et al. (2023).

The structures appear in SMILES notation. Screen size: about 39,000 compounds; about 3,300 (8.5%) were called active. The list comes from a sample in which actives are over-represented; it also holds similar structures and randomly drawn compounds.

In this test the test system is HepG2. Briefly: cytotoxicity call (relative viability < 0.9). The settings on record: 10 µM.
Turning to `CC(=O)N1C(=O)N(C(C)=O)[C@@H](O)[C@H]1O`, the cytotoxicity call was “inactive”.
On to `COc1ccc(CN(C)C[C@H]2OCCCC[C@H](C)Oc3ccc(NS(=O)(=O)c4ccc(Cl)cc4)cc3C(=O)N([C@@H](C)CO)C[C@@H]2C)cc1`, for which the cytotoxicity call was “inactive”.
With `C[C@@H]1CN([C@@H](C)CO)C(=O)c2cc(NC(=O)Nc3ccc(C(F)(F)F)cc3)ccc2O[C@@H](C)CCCCO[C@H]1CN(C)Cc1ccc(Cl)c(Cl)c1`, the cytotoxicity call is “inactive”.
Consider `Cc1ccc(CNc2ccc3c(c2)ncn3C2CCCCC2)cc1`, for which the cytotoxicity call is “inactive”.
The value for `C[C@@H]1CN([C@H](C)CO)C(=O)Cc2cc(NC(=O)Nc3ccccc3)ccc2O[C@@H]1CN(C)Cc1ccc(Cl)c(Cl)c1` was “active”.
As to `COC(=O)C1=C(C)NC(C)=C(C(=O)OCCCN2CCC(c3ccccc3)(c3ccccc3)CC2)[C@@H]1c1cccc([N+](=O)[O-])c1`, the cytotoxicity call was “active”.
On to `C[C@@H]1CN([C@H](C)CO)C(=O)c2cccc(NC(=O)c3nc4ccccc4s3)c2O[C@H]1CN(C)Cc1ccc(Oc2ccccc2)cc1`, for which the cytotoxicity call is “inactive”.
`Cc1noc(C)c1NC(=O)N(C)C[C@H]1Oc2c(NC(=O)c3ccc(-c4nccs4)cc3)cccc2C(=O)N([C@@H](C)CO)C[C@H]1C`: the cytotoxicity call was “inactive”.
`COCC#Cc1ccc2c(c1)O[C@H](CN(C)Cc1ccc(F)cc1)[C@H](C)CN([C@@H](C)CO)S2(=O)=O`: the cytotoxicity call was “inactive”.
Consider `COc1ccc(S(=O)(=O)N(C)C[C@H]2OCCCC[C@@H](C)Oc3ccc(NC(=O)c4ccccc4)cc3C(=O)N([C@@H](C)CO)C[C@@H]2C)cc1`, for which the cytotoxicity call is “inactive”.
For the compound `COc1ccc(/C=C/CN(C/C=C/c2ccc(OC)cc2)CCCNS(=O)(=O)c2cccc3cnccc23)cc1`, the cytotoxicity call was “inactive”.
The value for `C[C@@H]1CCCCO[C@H](CN(C)C(=O)NC2CCCCC2)[C@H](C)CN([C@@H](C)CO)C(=O)c2cc(NC(=O)Cc3ccccc3)ccc2O1` was “inactive”; that for `COc1ccc2c3c([nH]c2c1)[C@@H](CO)N(C[C@]13CCN(CC1)C(=O)Nc1cccc(c1)F)C(=O)c1ccc(cc1)F` was “inactive”; that for `NCCCN1CCCN(CCCN)CC1` was “inactive”.
Take `C[C@H]1CN([C@@H](C)CO)C(=O)c2cccc(NC(=O)Nc3ccccc3)c2O[C@@H]1CN(C)Cc1ccc(Oc2ccccc2)cc1`: the cytotoxicity call is “inactive”.
Turning to `C[C@@H]1CN([C@H](C)CO)C(=O)CCCn2nncc2CO[C@H]1CN(C)C(=O)c1cc(-c2ccccc2)on1`, the cytotoxicity call was “inactive”.
Take `COc1ccc(NC(=O)N(C)C[C@H]2OCCCC[C@H](C)Oc3ccc(NC(=O)CCC(F)(F)F)cc3C(=O)N([C@H](C)CO)C[C@@H]2C)cc1`: the cytotoxicity call is “inactive”.
The value for `C[C@@H]1CN([C@@H](C)CO)S(=O)(=O)c2ccc(C#Cc3ccncc3)cc2O[C@@H]1CN(C)S(=O)(=O)c1ccccc1` was “active”; that for `C[C@H]1CN([C@@H](C)CO)C(=O)c2cc(NS(=O)(=O)c3cccs3)ccc2O[C@@H]1CN(C)C(=O)Nc1cccc2ccccc12` was “inactive”; that for `O=C([O-])C=CC(=O)[O-].[Fe+2]` was “inactive”.
With `O=C(C[C@H]1C[C@H]2c3cc(NS(=O)(=O)c4ccc(F)cc4)ccc3O[C@H]2[C@@H](CO)O1)NCc1ccccn1`, the cytotoxicity call is “inactive”.
For `CCC(C)C1OC2(CCC1C)CC1CC(CC=C(C)C(OC3CC(OC)C(OC4CC(OC)C(O)C(C)O4)C(C)O3)C(C)C=CC=C3COC4C(O)C(C)=CC(C(=O)O1)C34O)O2` (centres undefined), the cytotoxicity call is “active”.
As to `N[C@H]1CC[C@@H](NC(=O)[C@H]2CCc3ccccc32)CC1`, the cytotoxicity call is “inactive”.
Turning to `Cc1ccc(S(=O)(=O)N[C@@H](Cc2ccccc2)C(=O)NCCn2cc(C(=O)NO)nn2)cc1`, the cytotoxicity call is “inactive”.
For the compound `C[C@@H]1CN([C@H](C)CO)C(=O)c2cc(NC(=O)Nc3ccccc3)ccc2O[C@@H](C)CCCCO[C@@H]1CN(C)Cc1ccc(C(=O)O)cc1`, the cytotoxicity call was “inactive”.
For `COCCOC(=O)N1C(=O)[C@@]2(c3cc(C#CC4=CCCCC4)ccc31)[C@H](c1ccccc1OCCO)N1[C@H](c3ccccc3)[C@H](c3ccccc3)OC(=O)[C@H]1[C@@H]2C(=O)N1CCc2cc(OC)c(OC)cc2C1`, the cytotoxicity call is “inactive”.
As for `Cc1ccc(S(=O)(=O)Nc2ccc3c(c2)C(=O)N([C@H](C)CO)C[C@@H](C)[C@H](CN(C)Cc2ccc(Cl)c(Cl)c2)OCCCC[C@H](C)O3)cc1`, the entry is “active”; as for `C[C@@H]1CN([C@H](C)CO)C(=O)c2cc(NS(=O)(=O)c3cn(C)cn3)ccc2O[C@@H]1CN(C)C(=O)Nc1ccc(F)cc1`, “inactive”.
With `COc1ccc(-c2cc(=O)c3c(OC)c(OC)c(OC)c(OC)c3o2)cc1OC`, the cytotoxicity call was “inactive”.
Consider `Cc1ccc(OC(=O)N(C)C[C@@H]2OCc3ccccc3-c3ccccc3C(=O)N([C@H](C)CO)C[C@H]2C)cc1`, for which the cytotoxicity call was “inactive”.
Take `CC(=O)Nc1ccc(OC(C)=O)cc1`: the cytotoxicity call is “inactive”.
As for `C[C@H]1CN([C@@H](C)CO)C(=O)Cc2cc(NC(=O)Nc3ccccc3)ccc2O[C@@H]1CN(C)Cc1ccc(C(F)(F)F)cc1`, the entry is “active”; as for `CC(C)NC(=O)Nc1cccc2c1O[C@H](CN(C)S(=O)(=O)c1ccccc1)[C@@H](C)CN([C@H](C)CO)C2=O`, “inactive”.
As for `C[C@@H]1CN([C@H](C)CO)C(=O)Cc2cc(NC(=O)Nc3cccc4ccccc34)ccc2O[C@@H]1CN(C)S(=O)(=O)c1ccc(Cl)cc1`, the entry is “inactive”.
With `Cc1noc(C)c1NC(=O)N(C)C[C@@H]1Oc2ccc(NC(=O)CCCN(C)C)cc2C(=O)N([C@@H](C)CO)C[C@@H]1C`, the cytotoxicity call was “inactive”.
The value for `C[C@H]1CCCCO[C@H](CN(C)Cc2ccncc2)[C@@H](C)CN([C@@H](C)CO)C(=O)c2cc(NC(=O)Nc3cccc4ccccc34)ccc2O1` was “inactive”; that for `COCC(=O)Nc1ccc2c(c1)CC(=O)N2` was “inactive”; that for `CC(C)NC(=O)N(C)C[C@H]1Oc2ccc(NC(=O)Cc3ccccc3)cc2CC(=O)N([C@H](C)CO)C[C@H]1C` was “inactive”.
In the case of `C[C@H](CO)N1C[C@H](C)[C@@H](CN(C)S(C)(=O)=O)Oc2c(cccc2N(C)C)C1=O`, the cytotoxicity call is “inactive”.
As for `C[C@H](CO)N1C[C@H](C)[C@H](CN(C)Cc2ccc(Oc3ccccc3)cc2)Oc2ccc(NC(=O)C3CCCCC3)cc2CC1=O`, the entry is “active”; as for `CN(C)Cc1c(C(=O)N/N=C/c2ccncc2)nnn1-c1nonc1N`, “active”; as for `C[C@@H]1CCCCO[C@H](CN(C)Cc2ccc(C(=O)O)cc2)[C@H](C)CN([C@@H](C)CO)C(=O)c2cc(NC(=O)Nc3cccc4ccccc34)ccc2O1`, “inactive”.
As for `CCSC(=S)N[C@H]1CCS(=O)(=O)C1`, the entry is “inactive”.
As for `COc1ccc(CN(C)C[C@H]2Oc3ccc(NS(=O)(=O)c4c(C)noc4C)cc3CC(=O)N([C@H](C)CO)C[C@@H]2C)cc1`, the entry is “inactive”.
`CC(=O)O[C@H]1CC(C)(C)C[C@H]2[C@]13CO[C@@]21CC[C@H]2[C@@]4(C)CC[C@H](O[C@@H]5OC[C@H](O[C@@H]6O[C@H](CO)[C@@H](O)[C@H](O)[C@H]6O[C@@H]6OC[C@@H](O[C@@H]7O[C@H](CO)[C@@H](O)[C@H](O)[C@H]7O)[C@H](O)[C@H]6O)[C@H](O)[C@H]5O[C@@H]5O[C@H](CO)[C@@H](O)[C@H](O)[C@H]5O)[C@@](C)(CO)[C@@H]4CC[C@@]2(C)[C@]1(C)C[C@H]3O`: the cytotoxicity call was “active”.
As for `COc1cccc(C(=O)Nc2ccc3c(c2)C(=O)N(C)[C@@H]2CC[C@H](CC(=O)NCC4CC4)O[C@@H]2CO3)c1`, the cytotoxicity call is “active”.
As to `C[C@@H]1CCCCO[C@@H](CN(C)Cc2ccc3c(c2)OCO3)[C@H](C)CN([C@@H](C)CO)C(=O)c2cc(NC(=O)Nc3ccc(C(F)(F)F)cc3)ccc2O1`, the cytotoxicity call is “active”.
Consider `O=C(O)c1oc2ccccc2c1CSc1ccc(Cl)cc1`, for which the cytotoxicity call was “inactive”.
Regarding `C=CCc1ccccc1OCC(O)CNC(C)C.Cl` (centres undefined), the cytotoxicity call was “active”.
Take `CC(C)NC(=O)N(C)C[C@@H]1Oc2c(NS(=O)(=O)c3cccs3)cccc2C(=O)N([C@@H](C)CO)C[C@@H]1C`: the cytotoxicity call is “inactive”.
For `C#CC1(OC(C)=O)CCC2C3CCC4=CC(OC(C)=O)CCC4C3CCC21C` (centres undefined), the cytotoxicity call was “active”.
On to `N=C(N)NCCCCN.O=S(=O)(O)O`, for which the cytotoxicity call is “inactive”.
`COc1ccc(S(=O)(=O)N(C)C[C@H]2OCCCC[C@H](C)Oc3ccc(NS(=O)(=O)c4ccc(Cl)cc4)cc3C(=O)N([C@@H](C)CO)C[C@H]2C)cc1`: the cytotoxicity call is “inactive”.
As for `CCc1nc2c(OCC(=O)c3ccc(Cl)cc3Cl)cccn2c1N(C=O)Cc1ccc(OC)cc1`, the cytotoxicity call was “inactive”.
On to `CCS(=O)(=O)Nc1ccc2c(c1)CC(=O)N2`, for which the cytotoxicity call is “inactive”.
Turning to `Cc1ccc(N2CCC[C@]3(CCNC3=O)C2)nn1`, the cytotoxicity call is “inactive”.
On to `COc1ccc(S(=O)(=O)N(C)C[C@H]2Oc3ccc(NC(=O)Nc4cccc5ccccc45)cc3C(=O)N([C@H](C)CO)C[C@H]2C)cc1`, for which the cytotoxicity call is “inactive”.
Regarding `C[C@H](CO)N1C[C@H](C)[C@H](CN(C)Cc2ccc(Cl)c(Cl)c2)Oc2ccc(NC(=O)NC3CCCCC3)cc2CC1=O`, the cytotoxicity call is “inactive”.
Turning to `CNC(=O)N1CCN(Cc2cnn(C)c2)C[C@]2(CCCC(=O)N2)C1`, the cytotoxicity call was “inactive”.
For the compound `CC(CCC(=O)NCC(=O)O)C1CCC2C3C(O)CC4CC(O)CCC4(C)C3CC(O)C12C` (centres undefined), the cytotoxicity call is “inactive”.
For the compound `COC(=O)[C@@H](Cc1ccccc1)N[C@H](/C=C/C1CC1)[C@@H](O)CCn1cc(-c2ccc(C(=O)NO)cc2)nn1`, the cytotoxicity call was “active”.
For the compound `C[C@H]1CN([C@@H](C)CO)C(=O)c2cc(-c3ccncc3)cnc2O[C@@H]1CN(C)S(=O)(=O)c1ccc(F)cc1`, the cytotoxicity call is “inactive”.
Take `CN(C)CC#Cc1ccc([C@H]2[C@H](CO)N3C(=O)CN(C(=O)CN(C)C)C[C@@H]23)cc1`: the cytotoxicity call is “inactive”.
As for `C[C@H](CO)N1C[C@H](C)[C@H](CN(C)S(=O)(=O)c2cn(C)cn2)Oc2ccc(NC(=O)C3CCCCC3)cc2C1=O`, the cytotoxicity call was “inactive”.
